Measurements from the supplement of paper PMC6555819.

Tests used:
Experiment in all cases: PBM binding z-score (relative to random genomic background probes); higher = stronger binding; sequences stand for … in GC…GCGATTGACAGCGTAGAATGAAGG
[1] = system: FXR:RXRa (NR concentration 270 nM, RXRa partner concentration 90 nM)
How it was run: (§1)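 Each nuclear receptor dimer, without ligand, was incubated for 1 h on custom Agilent 4×180K protein-binding microarrays. Binding was detected with antibodies against each partner (one per run), and scanned fluorescence was regression-normalized. The binding z-scores are referenced to random human genomic background probes.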

[2] = system: LXRa:RXRa (NR concentration 270 nM, RXRa partner concentration 90 nM)
How it was run: as §1

[3] = system: LXRa homodimer (NR concentration 270 nM)
How it was run: as §1

[4] = system: LXRb:RXRa (NR concentration 270 nM, RXRa partner concentration 90 nM)
How it was run: as §1

[5] = system: LXRb homodimer (NR concentration 270 nM)
How it was run: as §1

[6] = system: PPARa:RXRa (NR concentration 270 nM, RXRa partner concentration 90 nM)
How it was run: as §1

[7] = system: PPARg:RXRa (NR concentration 180 nM, RXRa partner concentration 90 nM)
How it was run: as §1

[8] = system: PPARg:RXRa 270nM:90nM, anti-RXR (NR concentration 270 nM, RXRa partner concentration 90 nM)
How it was run: as §1

[9] = system: PPARg:RXRa 30nM:10nM, anti-RXR (NR concentration 30 nM, RXRa partner concentration 10 nM)
How it was run: as §1

[10] = system: PPARg:RXRa 90nM:30nM, anti-RXR (NR concentration 90 nM, RXRa partner concentration 30 nM)
How it was run: as §1

Sequence	PBM binding z-score [1]	PBM binding z-score [2]	PBM binding z-score [3]	PBM binding z-score [4]	PBM binding z-score [5]	PBM binding z-score [6]	PBM binding z-score [7]	PBM binding z-score [8]	PBM binding z-score [9]	PBM binding z-score [10]
GCTGCTAGGTCAACTGATGGTCCGCTAAAGCTCG	3.85	2.46	0.00165	1.92	-0.00733	3.41	2.32	2.97	0.463	1.97
ACAGACAGGTGAGTGAAGGTAATTCAGCTGGACG	0.214	0.102	-0.0483	-0.196	-0.576	-0.0438	0.499	0.152	-0.212	-0.193
CAAACTAGGTCAAGAGATCAAAGTCCGCTTCCCG	3.4	2.88	0.62	1.95	0.064	5.17	8.04	6.89	4.87	6.68
AGAATGAGGTTATCAAGATCAGGGAATTGCGGTC	1.64	1.37	0.0557	1.14	-0.163	2.8	1.6	2.08	0.462	1.29
ATATGGAGGTTATCGGGTCATTCAGTTTGCGCAT	4.63	4.39	2.28	3.8	1.41	4.84	5.29	5	2.08	3.73
CCGACTGGGGCAGAAAGGTTACCATCCCATCCGG	0.0864	0.742	-0.151	0.878	-0.971	2.03	1.44	2.53	0.448	1.96
TCTTGTAGATCAACAGAGGTTAAGAAAGTGCGCT	0.849	3.72	0.564	2.19	-0.36	2.09	0.162	1.64	2.33	1.98
CCCACTGGGGCATAAGGTTACCATAAGCCAGCCC	0.325	1.44	-0.234	0.476	-1.1	2.36	3.91	4.26	1.73	3.6
TCTGCTAGGTCAGTTGGTCAGCTATCGAGCTGCC	0.915	0.538	-0.72	0.193	0.35	1.26	0.224	1.72	1.21	1.45
CAAACTAGGTCGCCGGAAGGTCAAAGTCCGCATG	3.54	4.14	2.85	3.54	0.401	4.61	5.39	4.95	2.29	4.13
TCATATAGGTGAACAGGTGAAAGTCCGTAAGTTA	1.35	1.14	0.444	1.22	0.00841	3.47	4.77	4.6	4.3	4.44
CGTCCAAGATCATAGGAGGTCAGTGAAGACAGAT	1.56	2.77	1.2	2.26	0.134	2.69	0.898	0.559	0.251	0.198
